# The full list was thinned out, with hits kept by preference.
# IDE exosite inh: displaces the probe from the exo-site of human IDE; P14735; purified IDE, FL-6b probe fluorescence polarization; hits give low values; z-score at 20 µM; actives 6.3% (n = 17,000);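 active = z-score of -3 or lower, meaning strong loss of probe binding signal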;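 note: His-tagged human IDE residues 42-1019 made in E. coli with 30 nM FL-6b probe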
# Target sequence (P14735 42-1019 limits assumed): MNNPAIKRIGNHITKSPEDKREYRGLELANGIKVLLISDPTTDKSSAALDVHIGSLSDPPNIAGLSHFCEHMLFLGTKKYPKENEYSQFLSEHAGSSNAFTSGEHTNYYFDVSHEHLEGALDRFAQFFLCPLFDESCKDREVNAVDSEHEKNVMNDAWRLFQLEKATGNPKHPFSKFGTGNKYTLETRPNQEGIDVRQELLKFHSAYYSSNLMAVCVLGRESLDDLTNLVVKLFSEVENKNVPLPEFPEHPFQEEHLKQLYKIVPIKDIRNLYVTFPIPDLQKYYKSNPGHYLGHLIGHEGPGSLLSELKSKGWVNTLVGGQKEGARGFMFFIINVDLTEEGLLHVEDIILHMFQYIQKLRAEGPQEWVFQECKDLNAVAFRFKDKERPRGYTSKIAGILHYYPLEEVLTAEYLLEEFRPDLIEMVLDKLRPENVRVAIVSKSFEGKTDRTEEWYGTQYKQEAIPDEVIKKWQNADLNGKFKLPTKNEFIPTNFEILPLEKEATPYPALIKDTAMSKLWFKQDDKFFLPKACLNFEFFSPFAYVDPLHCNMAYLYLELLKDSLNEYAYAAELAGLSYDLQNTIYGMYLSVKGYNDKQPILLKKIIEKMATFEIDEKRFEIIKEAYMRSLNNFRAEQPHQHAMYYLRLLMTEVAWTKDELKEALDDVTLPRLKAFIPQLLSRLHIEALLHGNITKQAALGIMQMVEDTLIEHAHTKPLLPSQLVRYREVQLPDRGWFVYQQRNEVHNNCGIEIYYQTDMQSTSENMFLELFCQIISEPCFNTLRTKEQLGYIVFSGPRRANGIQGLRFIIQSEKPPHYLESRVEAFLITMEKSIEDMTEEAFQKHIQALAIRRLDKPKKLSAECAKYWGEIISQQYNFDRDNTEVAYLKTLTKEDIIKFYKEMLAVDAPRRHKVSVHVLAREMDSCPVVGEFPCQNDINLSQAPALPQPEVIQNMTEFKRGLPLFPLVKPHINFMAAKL
# Numbers without * were called inactive; ! = repeats disagree.
SMILES,IDE exosite inh
CCC(=O)N1[C@H](CNC(C)=O)[C@H](c2ccc(-c3ccc(F)cc3)cc2)[C@@H]1CO,0.699
O=C(Nc1cccc(F)c1)N1CC(=O)N2[C@H](CO)[C@H](c3ccc(-c4ccc(F)cc4)cc3)[C@H]2C1,2.57
COCC#Cc1ccc([C@@H]2[C@H](CO)N3CCCCN(S(=O)(=O)c4ccccc4F)C[C@@H]23)cc1,-4.52*
COc1cccc(-c2ccc([C@@H]3[C@@H](CO)N4CCCCN(C(=O)c5ccc(F)cc5)C[C@@H]34)cc2)c1,-0.756
CCC(=O)N1CC(=O)N2[C@H](CO)[C@H](c3ccc(C#Cc4cccc(F)c4)cc3)[C@@H]2C1,-6.96*
Cc1ccccc1-c1ccc(C2[C@H]3CNC[C@@H]2N3S(=O)(=O)c2cn(C)cn2)cc1 (stereo not given in full),-4.9*
COc1ccc2c3c(n(C)c2c1)[C@@H](CO)N(S(C)(=O)=O)CC31CCN(Cc2cncnc2)CC1,-1.04
Cc1ccccc1-c1ccc([C@@H]2[C@@H](CO)N3CCCCN(C(=O)c4cccnc4)C[C@@H]23)cc1,-7.98*
O=C(C1CCCCC1)N1CC(=O)N2[C@@H](CO)[C@@H](c3ccc(C#Cc4cccc(F)c4)cc3)[C@@H]2C1,-4.53*
Cc1ccccc1-c1ccc(C2[C@@H]3CN(S(=O)(=O)c4ccccc4)C[C@H]2N3)cc1 (stereo not given in full),-10.1*
CN(C[C@@H]1[C@H](c2ccccc2)[C@@H](CO)N1C(=O)C1CCC1)C(=O)c1ccccn1,0.584
COc1ccccc1S(=O)(=O)N1C[C@@H]2N[C@H](C1)C2c1ccc(-c2cccnc2)cc1 (stereo not given in full),1.13
OC[C@@H]1[C@@H](c2ccc(C#CC3(O)CCCC3)cc2)[C@@H]2CN(Cc3ccncc3)CCCCN12,2.16
OC[C@@H]1[C@H](c2ccc(C#Cc3ccccc3F)cc2)[C@H]2CN(CC3CCOCC3)CCCCN12,-2.26
CCC(=O)N1[C@H](CNC(=O)CN(C)C)[C@@H](c2ccc(C3=CCCC3)cc2)[C@@H]1CO,3.73
CN1C(=O)c2cc(NC(=O)c3ccc4c(c3)OCO4)ccc2OC[C@H]2O[C@H](CC(=O)O)CC[C@H]21,-0.0285
Cc1ccccc1S(=O)(=O)N1CC(=O)N2[C@H](CO)[C@H](c3ccc(C#CCN(C)C)cc3)[C@@H]2C1,1.63
Cn1cnc(S(=O)(=O)N2CCCCN3[C@H](CO)[C@H](c4ccc(C#CC5CCCC5)cc4)[C@H]3C2)c1,1.95
CN1C(=O)c2cc(NC(=O)c3ccno3)ccc2OC[C@H]2O[C@@H](CC(=O)Nc3ccccc3)CC[C@@H]21,0.09
COCC#Cc1ccc([C@H]2[C@@H](CO)N3CCCCN(S(=O)(=O)c4ccccc4C)C[C@@H]23)cc1,4.1
N#C[C@H]1N[C@@H](CO)[C@H]1c1ccc(C#CC2CCCC2)cc1,0.772
COc1ccccc1C#Cc1ccc([C@H]2[C@@H](CO)N(C(=O)C3CCCCC3)[C@H]2C#N)cc1,-5.06*
O=C(CC1CC1)N1CC(=O)N2[C@H](CO)[C@@H](c3ccc(C#Cc4ccc(F)cc4)cc3)[C@H]2C1,0.266
O=C1CN(S(=O)(=O)c2ccccc2)C[C@H]2[C@@H](c3ccc(C#Cc4ccccc4)cc3)[C@H](CO)N12,2.42
CN1CCCCN2[C@H](CO)[C@H](c3ccc(C#Cc4ccccc4F)cc3)[C@@H]2C1,-5.51*
SMILES,IDE exosite inh
N#C[C@H]1[C@H](c2ccc(-c3ccccc3)cc2)[C@H](CO)N1C(=O)Cc1ccncc1,1.86
Cn1cnc(S(=O)(=O)N2CCCCN3[C@H](CO)[C@H](c4ccc(-c5cccc(F)c5)cc4)[C@@H]3C2)c1,2.5
COc1cccc(-c2ccc([C@H]3[C@H]4CN(S(=O)(=O)c5cccs5)CCCCN4[C@H]3CO)cc2)c1,0.231
N#C[C@H]1[C@@H](c2ccc(-c3ccncc3)cc2)[C@@H](CO)N1C(=O)Cc1ccccc1,1.12
COc1ccc(NC(=O)N2CC(=O)N3[C@@H](CO)[C@H](c4ccc(-c5ccccc5)cc4)[C@@H]3C2)cc1,0.989
COc1cccc(-c2ccc([C@H]3[C@H]4CN(S(=O)(=O)c5cn(C)cn5)CCCCN4[C@H]3CO)cc2)c1,-0.71
CC(=O)N1CCCCN2[C@H](C1)[C@H](c1ccc(-c3ccccc3)cc1)[C@@H]2CO,0.469
COCC(=O)N1CCCCN2[C@@H](CO)[C@H](c3ccc(C#Cc4ccc(OC)cc4)cc3)[C@@H]2C1,-3.12*
COc1cccc(C(=O)Nc2ccc3c(c2)C(=O)N(C)[C@@H]2CC[C@@H](CC(=O)N[C@H](C)c4ccccc4)O[C@H]2CO3)c1,-1.63
COc1ccc(C#Cc2ccc([C@@H]3[C@@H](CO)N4CCCCN(Cc5ccncc5)C[C@H]34)cc2)cc1,-0.629
N#Cc1cccc(-c2ccc(C3[C@H]4CNC[C@@H]3N4C(=O)Nc3cccc(F)c3)cc2)c1 (stereo not given in full),0.345
COc1ccccc1C#Cc1ccc([C@H]2[C@@H](CO)N3CCCCN(C(=O)C4CCC4)C[C@H]23)cc1,-10.3*
OC[C@H]1[C@@H](c2ccc(/C=C/c3ccccc3)cc2)[C@@H]2CN(Cc3ccncc3)CCCCN12,-7.94*
O=C(C1CCC1)N1CC(=O)N2[C@@H](CO)[C@H](c3ccc(C#Cc4cccc(F)c4)cc3)[C@@H]2C1,-3.37*
C[C@H](CO)N1C[C@H](C)[C@@H](CN(C)C(=O)Nc2cccc(F)c2)Oc2cc(C#CC3(O)CCCC3)ccc2S1(=O)=O,-0.0439
CC(C)COC(=O)N(C)C[C@@H]1OCc2ccccc2-c2ccccc2C(=O)N([C@@H](C)CO)C[C@@H]1C,-1.45
CN(C)CC#Cc1ccc([C@@H]2[C@H](CO)N3C(=O)CN(C(=O)c4cccc(F)c4)C[C@@H]23)cc1,1.2
CN(C)C(=O)c1ccc(-c2ccc([C@H]3[C@@H](C#N)N(C(=O)C4CCCC4)[C@H]3CO)cc2)cc1,-2.42
O=C(Nc1ccc(F)cc1)N1CC(=O)N2[C@H](CO)[C@@H](c3ccc(-c4cccc(F)c4)cc3)[C@H]2C1,-1.25
Cn1cnc(S(=O)(=O)N2CCCCN3[C@H](C2)[C@H](c2ccc(-c4cccc(F)c4)cc2)[C@@H]3CO)c1,3.29
CO[C@@H]1CN(C)C(=O)c2ccc(NS(C)(=O)=O)cc2OC[C@H](C)N(CC2CC2)C[C@@H]1C,0.596
COc1ccc(C#Cc2ccc([C@H]3[C@H](CO)N4CCCCN(C(=O)c5ccncc5)C[C@@H]34)cc2)cc1,2.11
CC(C)CC#Cc1ccc([C@@H]2[C@@H](CO)N3C(=O)CN(C(=O)CN4CCOCC4)C[C@H]23)cc1,5.55
COc1cccc(-c2ccc([C@H]3[C@H](CO)N4C(=O)CN(C(=O)C5CCC5)C[C@@H]34)cc2)c1,-6.77*
COc1cccc(C#Cc2ccc([C@H]3[C@H]4CN(C(=O)Cc5cccnc5)CC(=O)N4[C@H]3CO)cc2)c1,-4.07*
COc1ccc(NC(=O)N2CC(=O)N3[C@H](CO)[C@H](c4ccc(-c5ccccc5)cc4)[C@@H]3C2)cc1,2.76
C/C=C/c1ccc([C@@H]2[C@H](CO)N(CCC(F)(F)F)C23CN(C(=O)CC2CC2)C3)cc1,0.0824
COc1ccc(S(=O)(=O)Nc2cccc3c2O[C@@H](CN(C)CC2CCCCC2)[C@@H](C)CN([C@@H](C)CO)C3=O)cc1,1.86
O=C(c1cccc(F)c1)N1CC(=O)N2[C@H](CO)[C@H](c3ccc(-c4ccccc4)cc3)[C@@H]2C1,3.43

# Screening data as filed in PubChem BioAssay.
